# Laboratory results published in the supplement of paper PMC8728848.
# Shown is part of a subset that was picked to be rich in the strongest signals.
# B1: Erv41-EDTA (Saccharomyces cerevisiae), Q04651 (protein)
# chain: MKFLVNVALVFMVVYISYIYAAAPEHHHHHHDYDIPTTENLYFQGAMGYIDQQYVVDSQVRDTVQINMDIYVNTKCDWLQINVRDQTMDRKLVLEELQLEEMPFFIPYDTKVNDINEIITPELDEILGEAIPAEFREKLDTRSFFDESDPNKAHLPEFNGCHVFGSIPVNRVSGELQITAKSLGYVASRKAPLEELKFNHVINEFSFGDFYPYIDNPLDNTAQFNQDEPLTTYVYYTSVVPTLFKKLGAEVDTNQYSVNDYRYLYKDVAAKGDKMPGIFFKYNFEPLSIVVSDVRL
# What was measured:
# Assay in all cases: glycan array binding signal (z-score within array); higher = stronger binding
# Settings in all cases: glycan notation: IUPAC condensed, linker removed
# [1] = target: GlcNAc(b1-3)Gal(b1-4)GlcNAc(b1-3)Gal(b1-4)GlcNAc(b1-3)Gal(b1-4)GlcNAc(b1-2)Man(a1-3)[GlcNAc(b1-3)Gal(b1-4)GlcNAc(b1-3)Gal(b1-4)GlcNAc(b1-3)Gal(b1-4)GlcNAc(b1-2)Man(a1-6)]Man(b1-4)GlcNAc(b1-4)GlcNAc
# How it was run: (§1)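 Glycan array data were curated from 3228 arrays in the Consortium for Functional Glycomics database and kept only where the protein sequence was available. Glycan names were converted to IUPAC-condensed notation, and columns mapping to the same glycan were averaged. The binding signal is a within-array Z-score, averaged across arrays of the same protein sequence at different concentrations or buffers and across linkers. Negative Z-scores can be read as non-binding.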
# [2] = target: Kdn(a2-3)Gal(b1-3)GalNAc
# How it was run: as §1
# [3] = target: Man(a1-2)Man(a1-2)Man(a1-3)Man
# How it was run: as §1
# [4] = target: Man(a1-3)[Man(a1-6)]Man(b1-4)GlcNAc(b1-4)[Fuc(a1-6)]GlcNAc
# How it was run: as §1
# [5] = target: Neu5Ac(a2-3)Gal(b1-3)[Neu5Ac(a2-6)]GalNAc
# How it was run: as §1
# [6] = target: Neu5Ac(a2-3)Gal(b1-3)]Neu5Ac(a2-3)Gal(b1-4)]GlcNAc
# How it was run: as §1
# [7] = target: Neu5Ac(a2-3)Gal(b1-4)GlcNAc(b1-2)Man(a1-3)[Neu5Ac(a2-3)Gal(b1-4)GlcNAc(b1-2)Man(a1-6)]Man(b1-4)GlcNAc(b1-4)[Fuc(a1-6)]GlcNAc
# How it was run: as §1
# [8] = target: Neu5Ac(a2-3)Gal(b1-4)GlcNAc(b1-2)[Neu5Ac(a2-3)Gal(b1-4)GlcNAc(b1-4)]Man(a1-3)[GlcNAc(b1-4)][Neu5Ac(a2-3)Gal(b1-4)GlcNAc(b1-2)[Neu5Ac(a2-3)Gal(b1-4)GlcNAc(b1-6)]Man(a1-6)]Man(b1-4)GlcNAc(b1-4)GlcNAc
# How it was run: as §1
# [9] = target: Neu5Ac(a2-3)Gal(b1-4)GlcNAc(b1-2)[Neu5Ac(a2-3)Gal(b1-4)GlcNAc(b1-4)]Man(a1-3)[GlcNAc(b1-4)][Neu5Ac(a2-3)Gal(b1-4)GlcNAc(b1-4)Man(a1-6)]Man(b1-4)GlcNAc(b1-4)GlcNAc
# How it was run: as §1
# [10] = target: Neu5Ac(a2-3)Gal(b1-4)GlcNAc(b1-6)GalNAc
# How it was run: as §1
# [11] = target: Neu5Ac(a2-3)Gal(b1-4)[Fuc(a1-3)]GlcNAc
# How it was run: as §1
# [12] = target: Neu5Ac(a2-3)Gal(b1-4)[Fuc(a1-3)]GlcNAc(b1-3)GalNAc
# How it was run: as §1
# [13] = target: Neu5Ac(a2-3)Gal6S(b1-4)GlcNAc
# How it was run: as §1
# [14] = target: Neu5Ac(a2-6)Gal(b1-4)GlcNAc(b1-2)Man(a1-3)Man(b1-4)GlcNAc(b1-4)GlcNAc
# How it was run: as §1
# [15] = target: Neu5Ac(a2-6)Gal(b1-4)GlcNAc(b1-3)Gal(b1-4)GlcNAc(b1-3)Gal(b1-4)GlcNAc(b1-2)Man(a1-3)[Neu5Ac(a2-6)Gal(b1-4)GlcNAc(b1-3)Gal(b1-4)GlcNAc(b1-3)Gal(b1-4)GlcNAc(b1-2)Man(a1-6)]GalNAc
# How it was run: as §1
# [16] = target: Neu5Ac(a2-6)Gal(b1-4)GlcNAc(b1-6)[Gal(b1-3)]GalNAc
# How it was run: as §1
# [17] = target: Neu5Ac(a2-6)Gal(b1-4)GlcNAc6S
# How it was run: as §1
# [18] = target: Neu5Ac(a2-6)GlcNAc(b1-4)GlcNAc
# How it was run: as §1
# [19] = target: Neu5Ac(a2-8)Neu5Ac(a2-3)Gal(b1-3)GalNAc(b1-4)[Neu5Ac(a2-3)]Gal(b1-4)Glc
# How it was run: as §1
# [20] = target: Neu5Ac(a2-8)Neu5Ac(a2-3)[Gal(b1-3)GalNAc(b1-4)]Gal(b1-4)Glc
# How it was run: as §1
# [21] = target: Neu5Gc(a2-8)Neu5Gc(a2-3)Gal(b1-4)GlcNAc
# How it was run: as §1
# [22] = target: Neu5Gc(a2-8)Neu5Gc(a2-6)Gal(b1-4)GlcNAc
# How it was run: as §1
binder,measurement,setting,value
B1,glycan array binding signal (z-score),[1],0.272
same,glycan array binding signal (z-score),[2],0.349
same,glycan array binding signal (z-score),[3],-0.638
same,glycan array binding signal (z-score),[4],-0.081
same,glycan array binding signal (z-score),[5],-0.609
same,glycan array binding signal (z-score),[6],-0.585
same,glycan array binding signal (z-score),[7],2.09
same,glycan array binding signal (z-score),[8],1.18
same,glycan array binding signal (z-score),[9],-0.72
same,glycan array binding signal (z-score),[10],-0.767
same,glycan array binding signal (z-score),[11],0.162
same,glycan array binding signal (z-score),[12],1.5
same,glycan array binding signal (z-score),[13],0.025
same,glycan array binding signal (z-score),[14],1.97
same,glycan array binding signal (z-score),[15],2.65
same,glycan array binding signal (z-score),[16],0.134
same,glycan array binding signal (z-score),[17],-0.865
same,glycan array binding signal (z-score),[18],0.004
same,glycan array binding signal (z-score),[19],-0.348
same,glycan array binding signal (z-score),[20],1.35
same,glycan array binding signal (z-score),[21],0.393
same,glycan array binding signal (z-score),[22],1.14
